Common to all, as to test: DAPPL (digital affinity profiling via proximity ligation, sequencing); 10 mM Tris-HCl pH 7.5, 50 mM NaCl, 1 mM DTT, 4% glycerol, room temperature, 30 min; GST-TFs on glutathione beads, 16-mer random dsDNA library, 0.1% formaldehyde crosslink after washing; high values mean tight binding
Common to all, as to conditions: protein: recombinant; tags: N-terminal GST; dsDNA, one strand shown

For one test, the target named is T1, ELK1 (Homo sapiens, UniProt P19419 1-428).
T1 sequence: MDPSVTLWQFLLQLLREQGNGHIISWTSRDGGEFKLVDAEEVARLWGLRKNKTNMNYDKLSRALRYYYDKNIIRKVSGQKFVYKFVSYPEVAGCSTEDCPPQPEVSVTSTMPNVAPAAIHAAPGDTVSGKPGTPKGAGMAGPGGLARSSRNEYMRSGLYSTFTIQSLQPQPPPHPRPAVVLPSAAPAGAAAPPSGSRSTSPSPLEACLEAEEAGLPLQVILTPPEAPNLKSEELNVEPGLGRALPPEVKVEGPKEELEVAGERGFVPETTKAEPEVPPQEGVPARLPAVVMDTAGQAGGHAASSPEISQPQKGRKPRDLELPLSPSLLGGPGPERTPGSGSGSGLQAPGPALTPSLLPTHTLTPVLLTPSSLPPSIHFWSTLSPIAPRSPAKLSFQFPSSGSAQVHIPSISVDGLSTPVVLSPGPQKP
The procedure, abridged:
(§1)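 GST fusions of human transcription factors were expressed in yeast and captured with glutathione beads. Once given DNA barcodes and pooled alongside a tag-only sample, they were incubated for 30 min at room temperature with 200 nmole of a random double-stranded 16-mer DNA library in Tris/NaCl/DTT/glycerol buffer, then washed, crosslinked (0.1% formaldehyde), proximity-ligated, PCR-amplified and sequenced on an Illumina NextSeq500. The binding signal of each hexamer is its read frequency for a factor divided by its frequency for the tag-only sample.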

Another test concerns the target T2, GABPA (Homo sapiens, UniProt Q06546 1-454).
T2 sequence: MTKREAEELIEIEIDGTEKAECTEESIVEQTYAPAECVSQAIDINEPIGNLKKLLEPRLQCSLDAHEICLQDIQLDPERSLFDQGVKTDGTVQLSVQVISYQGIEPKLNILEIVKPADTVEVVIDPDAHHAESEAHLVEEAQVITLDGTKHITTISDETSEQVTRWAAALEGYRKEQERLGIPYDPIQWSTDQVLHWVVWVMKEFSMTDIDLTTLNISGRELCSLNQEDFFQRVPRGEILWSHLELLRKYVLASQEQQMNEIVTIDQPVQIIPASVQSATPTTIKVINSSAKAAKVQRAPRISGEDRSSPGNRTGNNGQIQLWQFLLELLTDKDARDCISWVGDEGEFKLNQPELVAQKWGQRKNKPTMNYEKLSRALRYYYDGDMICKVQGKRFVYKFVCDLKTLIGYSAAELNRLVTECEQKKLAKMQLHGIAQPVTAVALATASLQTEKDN
The procedure, abridged:
as §1

The target in a further test is T3, ERG (Homo sapiens, UniProt P11308 1-479).
T3 sequence: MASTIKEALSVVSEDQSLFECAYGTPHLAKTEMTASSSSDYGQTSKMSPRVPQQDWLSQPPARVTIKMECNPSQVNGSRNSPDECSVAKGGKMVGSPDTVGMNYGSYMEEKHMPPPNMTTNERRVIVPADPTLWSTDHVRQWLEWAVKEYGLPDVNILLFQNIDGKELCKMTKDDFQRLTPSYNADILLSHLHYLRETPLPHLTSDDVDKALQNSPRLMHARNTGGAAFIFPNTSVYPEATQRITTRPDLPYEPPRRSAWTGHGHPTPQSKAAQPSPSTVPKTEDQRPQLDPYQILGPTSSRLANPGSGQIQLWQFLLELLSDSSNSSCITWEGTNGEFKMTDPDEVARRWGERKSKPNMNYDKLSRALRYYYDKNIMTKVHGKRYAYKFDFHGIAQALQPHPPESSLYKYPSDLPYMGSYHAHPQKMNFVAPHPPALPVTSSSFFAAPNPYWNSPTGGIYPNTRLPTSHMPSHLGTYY
A digest of the protocol: as §1

For the next test, the target named is ELF1 (Homo sapiens, UniProt P32519 1-619). The procedure, abridged: as §1
A further test concerns the target T4, EHF (Homo sapiens, UniProt Q9NZC4 1-300).
T4 sequence: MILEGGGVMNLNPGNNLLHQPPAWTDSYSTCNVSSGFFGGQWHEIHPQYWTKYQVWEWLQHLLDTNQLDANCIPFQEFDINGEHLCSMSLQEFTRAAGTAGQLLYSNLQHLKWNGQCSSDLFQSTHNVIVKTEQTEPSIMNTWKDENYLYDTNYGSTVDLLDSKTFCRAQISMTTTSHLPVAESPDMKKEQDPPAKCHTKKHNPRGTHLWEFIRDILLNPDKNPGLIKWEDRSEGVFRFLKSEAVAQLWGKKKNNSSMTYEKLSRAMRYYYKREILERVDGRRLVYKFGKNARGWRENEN
The procedure, abridged:
as §1

The target in the next test is SPI1 (Homo sapiens, UniProt P17947 1-270). A digest of the protocol: as §1
For another test, the target named is SPIB (Homo sapiens, UniProt Q01892 1-262). A digest of the protocol:
as §1

The next test addresses T5, FEV (Homo sapiens, UniProt Q99581 1-238).
T5 sequence: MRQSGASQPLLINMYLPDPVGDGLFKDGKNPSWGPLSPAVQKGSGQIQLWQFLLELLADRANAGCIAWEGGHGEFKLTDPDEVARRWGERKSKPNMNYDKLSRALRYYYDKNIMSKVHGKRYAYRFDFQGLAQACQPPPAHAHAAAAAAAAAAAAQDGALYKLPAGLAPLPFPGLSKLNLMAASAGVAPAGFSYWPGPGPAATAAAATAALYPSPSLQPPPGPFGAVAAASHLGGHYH
The procedure, abridged: as §1

The target of a further test is ETV5 (Homo sapiens, UniProt P41161 1-510). A digest of the protocol:
as §1

The next test addresses ELF4 (Homo sapiens, UniProt Q99607 1-663). A digest of the protocol:
as §1

Another test concerns the target T6, ETV2 (Homo sapiens, UniProt O00321 1-342).
T6 sequence: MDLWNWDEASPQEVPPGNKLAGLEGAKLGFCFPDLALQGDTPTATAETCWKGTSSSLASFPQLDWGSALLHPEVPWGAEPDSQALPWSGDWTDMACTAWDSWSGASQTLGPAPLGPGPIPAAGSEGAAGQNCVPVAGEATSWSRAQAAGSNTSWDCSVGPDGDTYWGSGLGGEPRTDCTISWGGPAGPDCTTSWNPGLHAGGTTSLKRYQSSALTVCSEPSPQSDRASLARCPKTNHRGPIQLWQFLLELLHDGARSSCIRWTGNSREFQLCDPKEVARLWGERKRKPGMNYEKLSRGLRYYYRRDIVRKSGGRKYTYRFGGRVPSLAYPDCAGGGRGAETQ
The procedure, abridged:
as §1

The target in a further test is T7, ELF3 (Homo sapiens, UniProt P78545 1-371).
T7 sequence: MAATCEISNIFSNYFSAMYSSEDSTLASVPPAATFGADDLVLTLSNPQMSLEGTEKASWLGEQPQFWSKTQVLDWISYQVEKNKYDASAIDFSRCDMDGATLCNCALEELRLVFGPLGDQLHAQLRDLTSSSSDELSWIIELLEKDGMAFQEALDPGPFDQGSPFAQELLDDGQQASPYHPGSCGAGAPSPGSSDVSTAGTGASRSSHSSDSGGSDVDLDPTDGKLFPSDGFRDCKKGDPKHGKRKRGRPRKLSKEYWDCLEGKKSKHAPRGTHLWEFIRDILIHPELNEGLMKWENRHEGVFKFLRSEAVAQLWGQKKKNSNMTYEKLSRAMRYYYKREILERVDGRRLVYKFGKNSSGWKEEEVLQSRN
A digest of the protocol: as §1

The target in a further test is ETV1 (Homo sapiens, UniProt P50549 1-477). The procedure, abridged: as §1
In a further test the target is T8, ERF (Homo sapiens, UniProt P50548 1-548).
T8 sequence: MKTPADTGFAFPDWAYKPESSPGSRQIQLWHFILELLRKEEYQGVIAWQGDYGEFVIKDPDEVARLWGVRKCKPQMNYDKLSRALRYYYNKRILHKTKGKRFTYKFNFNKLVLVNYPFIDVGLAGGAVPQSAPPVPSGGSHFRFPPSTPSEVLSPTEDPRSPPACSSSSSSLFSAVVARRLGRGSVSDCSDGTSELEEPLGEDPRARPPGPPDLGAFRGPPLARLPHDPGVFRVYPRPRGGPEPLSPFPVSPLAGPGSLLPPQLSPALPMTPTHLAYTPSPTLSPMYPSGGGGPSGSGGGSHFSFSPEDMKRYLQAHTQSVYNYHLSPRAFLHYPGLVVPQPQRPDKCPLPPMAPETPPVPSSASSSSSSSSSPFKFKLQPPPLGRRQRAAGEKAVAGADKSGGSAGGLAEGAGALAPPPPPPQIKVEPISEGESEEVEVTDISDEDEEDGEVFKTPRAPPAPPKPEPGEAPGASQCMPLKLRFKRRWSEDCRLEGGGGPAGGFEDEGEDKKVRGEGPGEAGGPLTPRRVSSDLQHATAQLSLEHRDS
The procedure, abridged:
as §1

The next test has as its target T9, ETV3L (Homo sapiens, UniProt Q6ZN32 1-361).
T9 sequence: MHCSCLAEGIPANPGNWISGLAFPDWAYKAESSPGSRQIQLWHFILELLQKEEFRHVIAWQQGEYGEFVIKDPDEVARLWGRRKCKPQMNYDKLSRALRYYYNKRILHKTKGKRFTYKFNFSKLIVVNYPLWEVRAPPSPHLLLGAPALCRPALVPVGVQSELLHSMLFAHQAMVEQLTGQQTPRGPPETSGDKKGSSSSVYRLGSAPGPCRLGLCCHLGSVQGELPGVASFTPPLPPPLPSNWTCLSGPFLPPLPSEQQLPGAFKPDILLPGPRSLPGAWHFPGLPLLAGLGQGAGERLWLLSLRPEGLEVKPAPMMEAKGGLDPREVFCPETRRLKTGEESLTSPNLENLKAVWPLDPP
The procedure, abridged: as §1

For a further test, the target named is T10, ETS2 (Homo sapiens, UniProt P15036 1-469).
T10 sequence: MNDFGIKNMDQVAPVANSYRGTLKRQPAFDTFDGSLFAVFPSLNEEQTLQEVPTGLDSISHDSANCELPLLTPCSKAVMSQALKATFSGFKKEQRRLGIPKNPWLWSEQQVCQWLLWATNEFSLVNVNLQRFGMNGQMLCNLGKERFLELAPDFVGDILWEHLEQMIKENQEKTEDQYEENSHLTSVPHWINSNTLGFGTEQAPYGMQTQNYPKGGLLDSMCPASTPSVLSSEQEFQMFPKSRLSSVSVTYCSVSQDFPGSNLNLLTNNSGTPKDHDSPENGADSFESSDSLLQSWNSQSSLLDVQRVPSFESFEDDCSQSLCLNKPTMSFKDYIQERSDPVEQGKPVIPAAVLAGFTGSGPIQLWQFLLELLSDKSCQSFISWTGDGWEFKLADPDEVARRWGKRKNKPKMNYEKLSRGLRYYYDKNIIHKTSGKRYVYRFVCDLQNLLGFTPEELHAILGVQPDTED
The procedure, abridged:
as §1

In the next test the target is T11, ETV7 (Homo sapiens, UniProt Q9Y603 1-341).
T11 sequence: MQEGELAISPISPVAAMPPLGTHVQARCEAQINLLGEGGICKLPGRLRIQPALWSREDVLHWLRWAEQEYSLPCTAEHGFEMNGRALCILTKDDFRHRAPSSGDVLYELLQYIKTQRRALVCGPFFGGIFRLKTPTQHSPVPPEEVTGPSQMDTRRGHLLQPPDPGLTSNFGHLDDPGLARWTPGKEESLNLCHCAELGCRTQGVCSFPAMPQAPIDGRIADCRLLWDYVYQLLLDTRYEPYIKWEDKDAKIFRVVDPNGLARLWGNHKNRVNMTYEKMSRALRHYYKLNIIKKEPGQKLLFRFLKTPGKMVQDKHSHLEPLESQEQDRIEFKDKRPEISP
The procedure, abridged:
as §1

Another test deals with T12, ETV3 (Homo sapiens, UniProt P41162-2 1-143).
T12 sequence: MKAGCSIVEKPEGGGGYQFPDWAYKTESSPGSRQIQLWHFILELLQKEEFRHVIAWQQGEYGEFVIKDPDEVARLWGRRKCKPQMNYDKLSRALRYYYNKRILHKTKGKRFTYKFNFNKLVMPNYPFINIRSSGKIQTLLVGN
A digest of the protocol: as §1

In the next test the target is ETV6 (Homo sapiens, UniProt P41212 1-452). The procedure, abridged: as §1
Chain of ETV6 (P41212 whole entry): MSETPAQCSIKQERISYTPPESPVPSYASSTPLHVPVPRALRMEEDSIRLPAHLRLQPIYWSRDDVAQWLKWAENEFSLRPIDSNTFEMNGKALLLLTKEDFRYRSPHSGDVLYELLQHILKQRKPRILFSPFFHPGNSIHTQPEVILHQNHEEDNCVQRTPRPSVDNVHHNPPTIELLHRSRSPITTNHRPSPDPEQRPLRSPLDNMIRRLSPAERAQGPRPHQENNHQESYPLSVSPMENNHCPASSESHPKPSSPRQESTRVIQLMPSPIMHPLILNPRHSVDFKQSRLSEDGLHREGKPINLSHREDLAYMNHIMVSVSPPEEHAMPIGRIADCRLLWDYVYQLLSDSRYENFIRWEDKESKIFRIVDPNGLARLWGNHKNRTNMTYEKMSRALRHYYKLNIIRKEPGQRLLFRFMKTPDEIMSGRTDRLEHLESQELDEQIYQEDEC

Chain of ELF4 (Q99607 whole entry): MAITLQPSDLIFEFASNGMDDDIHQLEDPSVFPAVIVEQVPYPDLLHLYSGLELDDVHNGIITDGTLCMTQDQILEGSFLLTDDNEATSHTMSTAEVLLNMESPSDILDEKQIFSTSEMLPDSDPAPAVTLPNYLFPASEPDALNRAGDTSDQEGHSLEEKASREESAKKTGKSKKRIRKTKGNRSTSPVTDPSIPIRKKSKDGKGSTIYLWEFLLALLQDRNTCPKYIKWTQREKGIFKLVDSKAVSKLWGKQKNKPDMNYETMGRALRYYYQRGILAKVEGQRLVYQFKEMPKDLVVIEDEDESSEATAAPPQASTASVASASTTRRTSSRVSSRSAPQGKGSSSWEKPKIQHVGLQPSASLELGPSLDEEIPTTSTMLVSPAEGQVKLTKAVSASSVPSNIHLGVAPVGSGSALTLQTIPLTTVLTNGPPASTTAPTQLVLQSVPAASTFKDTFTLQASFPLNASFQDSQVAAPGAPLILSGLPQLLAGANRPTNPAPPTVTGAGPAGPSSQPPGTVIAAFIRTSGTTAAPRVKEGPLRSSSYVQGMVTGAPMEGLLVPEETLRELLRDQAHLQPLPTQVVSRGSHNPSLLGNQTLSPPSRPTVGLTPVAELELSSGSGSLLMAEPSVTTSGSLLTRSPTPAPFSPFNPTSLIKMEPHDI
Chain of ETV5 (P41161 whole entry): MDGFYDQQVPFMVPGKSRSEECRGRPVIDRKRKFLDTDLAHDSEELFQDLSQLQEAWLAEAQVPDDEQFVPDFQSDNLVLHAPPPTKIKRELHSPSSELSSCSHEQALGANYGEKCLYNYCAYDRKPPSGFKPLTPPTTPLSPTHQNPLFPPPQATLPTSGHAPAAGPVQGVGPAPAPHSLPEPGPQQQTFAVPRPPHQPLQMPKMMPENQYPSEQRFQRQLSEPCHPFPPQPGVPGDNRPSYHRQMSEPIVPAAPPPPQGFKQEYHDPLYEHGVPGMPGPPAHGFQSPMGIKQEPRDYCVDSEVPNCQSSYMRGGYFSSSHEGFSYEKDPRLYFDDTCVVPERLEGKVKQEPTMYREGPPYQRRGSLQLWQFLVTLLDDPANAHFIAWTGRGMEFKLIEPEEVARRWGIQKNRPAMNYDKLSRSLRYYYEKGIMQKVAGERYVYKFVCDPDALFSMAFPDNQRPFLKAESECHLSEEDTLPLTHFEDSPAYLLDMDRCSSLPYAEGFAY
Chain of ETV1 (P50549 whole entry): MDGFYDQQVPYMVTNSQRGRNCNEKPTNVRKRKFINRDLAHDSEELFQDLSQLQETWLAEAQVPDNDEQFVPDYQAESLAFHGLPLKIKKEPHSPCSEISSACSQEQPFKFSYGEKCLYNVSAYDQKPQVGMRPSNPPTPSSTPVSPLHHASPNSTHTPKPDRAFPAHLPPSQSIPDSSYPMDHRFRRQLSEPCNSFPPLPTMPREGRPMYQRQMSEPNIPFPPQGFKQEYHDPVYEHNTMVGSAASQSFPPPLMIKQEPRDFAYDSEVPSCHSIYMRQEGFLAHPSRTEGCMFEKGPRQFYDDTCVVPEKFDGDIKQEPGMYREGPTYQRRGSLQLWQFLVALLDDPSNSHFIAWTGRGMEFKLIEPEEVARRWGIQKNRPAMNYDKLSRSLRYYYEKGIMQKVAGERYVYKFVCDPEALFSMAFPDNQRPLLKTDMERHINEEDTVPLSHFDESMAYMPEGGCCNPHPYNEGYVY
Chain of ELF1 (P32519 whole entry): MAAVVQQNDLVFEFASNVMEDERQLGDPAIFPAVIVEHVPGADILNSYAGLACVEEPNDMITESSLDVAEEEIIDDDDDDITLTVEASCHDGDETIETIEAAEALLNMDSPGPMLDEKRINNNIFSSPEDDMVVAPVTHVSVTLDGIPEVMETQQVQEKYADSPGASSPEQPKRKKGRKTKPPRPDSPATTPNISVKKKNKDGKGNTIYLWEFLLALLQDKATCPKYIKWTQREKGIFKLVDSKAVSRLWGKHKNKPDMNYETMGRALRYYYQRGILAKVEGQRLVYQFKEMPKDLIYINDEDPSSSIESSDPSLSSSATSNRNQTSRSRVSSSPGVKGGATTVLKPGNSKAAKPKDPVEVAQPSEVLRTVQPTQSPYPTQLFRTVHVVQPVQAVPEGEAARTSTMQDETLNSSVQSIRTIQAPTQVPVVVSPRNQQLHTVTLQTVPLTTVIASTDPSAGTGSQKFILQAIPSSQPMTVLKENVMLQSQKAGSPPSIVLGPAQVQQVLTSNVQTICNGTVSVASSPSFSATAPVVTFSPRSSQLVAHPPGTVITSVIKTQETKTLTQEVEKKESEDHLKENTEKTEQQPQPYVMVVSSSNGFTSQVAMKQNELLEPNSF
Chain of SPIB (Q01892 whole entry): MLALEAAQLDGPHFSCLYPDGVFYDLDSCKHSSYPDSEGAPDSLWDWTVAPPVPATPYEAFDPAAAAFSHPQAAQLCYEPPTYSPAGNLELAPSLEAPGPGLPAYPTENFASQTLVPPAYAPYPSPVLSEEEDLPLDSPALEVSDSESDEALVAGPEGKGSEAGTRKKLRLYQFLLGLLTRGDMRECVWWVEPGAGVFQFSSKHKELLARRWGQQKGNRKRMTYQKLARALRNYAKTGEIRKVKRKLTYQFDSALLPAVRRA

On to CCCGTC, for which the binding signal with ELK1 is 1.1 fold enrichment (6-mer frequency, TF over GST control); in the test with GABPA, 1.01 fold enrichment (6-mer frequency, TF over GST control); with ERG, 1.1 fold enrichment (6-mer frequency, TF over GST control); in the test with ELF1 it was 1.13 fold enrichment (6-mer frequency, TF over GST control); in the test with EHF, 1.09 fold enrichment (6-mer frequency, TF over GST control); with SPI1, 1.11 fold enrichment (6-mer frequency, TF over GST control). Further, the binding signal was 1.05 fold enrichment (6-mer frequency, TF over GST control) with SPIB; 1.09 fold enrichment (6-mer frequency, TF over GST control) with FEV; 1.08 fold enrichment (6-mer frequency, TF over GST control) in the test with ETV5; 1.07 fold enrichment (6-mer frequency, TF over GST control) in the test with ELF4; 1.32 fold enrichment (6-mer frequency, TF over GST control) in the test with ETV2; 1.03 fold enrichment (6-mer frequency, TF over GST control) in the test with ELF3. Also, the binding signal with ETV1 was 1.1 fold enrichment (6-mer frequency, TF over GST control); in the test with ERF, 1.14 fold enrichment (6-mer frequency, TF over GST control); with ETV3L, 1 fold enrichment (6-mer frequency, TF over GST control); in the test with ETS2 it was 1.04 fold enrichment (6-mer frequency, TF over GST control); with ETV7, 1.16 fold enrichment (6-mer frequency, TF over GST control); in the test with ETV3, 1.03 fold enrichment (6-mer frequency, TF over GST control). In addition, the binding signal with ETV6 was 1.07 fold enrichment (6-mer frequency, TF over GST control).
